# Reference: PubChem BioAssay (Tox21)
# Values without a mark were called inactive. The source made the active and inactive calls. Calls come from the whole dose curve; as a rule, active = well fitted curve in the direction sought with a large enough effect in the repeat runs; inconclusive = weak or mixed curves; inactive = flat fitted curve, though single readings scatter.
# Assay: qHTS assay to test for compound auto fluorescence at 535 nm (green) in HEK293 cell free culture (AID 720682)
# Conditions: cell-free medium, green autofluorescence 485/535 nm, active compounds read high; series mostly up to 91.3 µM; activity change: at the top concentration
# Summary of the method: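 Green-label autofluorescence (485 nm excitation, 535 nm emission) measured on compound added to cell-free culture medium (DMEM, 10% FBS). Output is expressed relative to fluorescein.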
# % is set by controls: 0 for no effect and ±100 for the full control effect.
Compound,activity change,outcome
CN(C)CC[C@@H](c1ccc(Br)cc1)c1ccccn1,0.0223% [at 46 µM],–
O=C(O)/C=C/c1cnc[nH]1,-0.0896%,–
Cc1occc1S,0.0278%,–
CC(C)CCCCCCOC(=O)c1ccc(C(=O)OCCCCCCC(C)C)c(C(=O)OCCCCCCC(C)C)c1,0.0261%,–
O=c1[nH]cnc2ccccc12,-0.102% [at 95.7 µM],–
CCN(CC)CCOc1ccc2c(c1)C(=O)c1cc(OCCN(CC)CC)ccc1-2,0.0216% [at 46 µM],–
CC(=O)OCCc1ccccc1,0.0818%,–
CCCCCCCCCCCCC(=O)O,0.0393%,–
Oc1ccc(Cc2ccccc2)cc1,-0.0017%,–
NC1CCN(c2nc3c(cc2F)c(=O)c(C(=O)O)cn3-c2ccc(F)cc2F)C1 (centres undefined),0.0526% [at 46 µM],–
CC(C)c1ccc2c(C(C)C)cc(C(C)C)c(S(=O)(=O)O)c2c1,-0.0774% [at 95.7 µM],–
O=CNc1ccccc1,-0.0176%,–
Cc1cccc(Oc2ccccc2)c1,-0.0652%,–
O=C(O)[C@@H]1[C@H]2C[C@H]3c4[nH]c5ccccc5c4CCN3C[C@@H]2CC[C@@H]1O,-0.0263% [at 18.6 µM],–
O=C(O)Cc1cc(I)c(Oc2ccc(O)c(I)c2)c(I)c1,–,inactive
O=c1c2ccccc2nnn1CCl,0.0834%,–
O=C(NN1CCCC1)NS(=O)(=O)c1ccc(Cl)cc1,-0.0065% [at 46 µM],–

Compound,activity change,outcome
C[C@@H](C1=C(CCN(C)C)Cc2ccccc21)c1ccccn1,-0.0106% [at 46 µM],–
CCN(CC)CCOC(=O)C1(c2ccccc2)CCCC1,-0.206% [at 46 µM],–
CC(C)(C)c1ccc(OCC2CO2)cc1 (centres undefined),-0.0315% [at 95.7 µM],–
Cc1ccccn1,–,inactive
CCOc1ccc(NC(=O)CC(C)=O)cc1,0.0685%,–
CC(=O)/C=C/C1C(C)=CCCC1(C)C (centres undefined),0.0201%,–
CCCCOC(=O)/C=C\C(=O)OCCCC,0.004% [at 95.7 µM],–
N#CCCNCCC#N,0.0162% [at 95.7 µM],–
CCCOc1ccc2nc(NC(=O)OC)[nH]c2c1,0.0106% [at 46 µM],–
O=C1c2cccc(O)c2C(=O)c2c(O)cc(CO)cc21,-0.0229%,–
CCOC(=O)C1=NN(c2ccccc2)C(=O)C1,0.0356%,–
CC(=O)SCc1ccco1,0.0988%,–
Cc1ccccc1N=Nc1ccc(N=Nc2c(O)ccc3ccccc23)c(C)c1,0.0947% [at 46 µM],–
CN(C(=O)CCCOc1ccc2[nH]c(=O)ccc2c1)C1CCCCC1,-0.025% [at 46 µM],–
CCN(CC)C(C)CN1c2ccccc2Sc2ccccc21 (centres undefined),-0.135% [at 18.6 µM],–
Cc1ccc(C(=O)C(C)CN2CCCCC2)cc1 (centres undefined),–,inactive
O=C(O)Cn1c(C(=O)Nc2nc(-c3ccccc3Cl)cs2)cc2ccccc21,-0.0108% [at 46 µM],–
